The values below come from PubChem BioAssay.

By inhibition is commonly meant the relative decrease from the control value, in per cent.

The nature of assay [1]: antimalarial activity against Dd2 strain (AID 2302;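 active means growth inhibition above 50% at the single 2 µM test dose, taken to imply half-maximal potency below 2 µM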;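 further: 0% = DMSO untreated growth and 100% = chloroquine plus artemisinin killed control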). As to conditions: P. falciparum Dd2 in RBCs, LDH growth readout, 72 h; at 2 µM; hits give high values.
The nature of assay [2]: HepG2 cytotoxicity, primary screen, cytotoxicity control for P. falciparum antimalarial project, cell-based, ATP luminescence (AID 2303;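 active means inhibition above 50%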;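 further: 0% = DMSO wells and 100% = digitonin-killed cells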). As to conditions: HepG2 viability, 24-48 h, at 10 µM, hits give high values.
The target in assay [3] is L-lactate dehydrogenase (Plasmodium falciparum (isolate CDC / Honduras)) (UniProt Q27743). Put plainly: PfLDH activity inhibition – cell lysate, 3D7 strain, counter-screen for P. falciparum growth inhibition project (AID 2304).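 Further: 0% = vehicle and 100% = reference inhibitor.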 As to conditions: P. falciparum 3D7 crude extract, LDH APAD/NBT absorbance; at 2 µM; hits give high values. (In general: The purpose of a counterscreen is to sort out artefacts and off-target activity.)
L-lactate dehydrogenase (Plasmodium falciparum (isolate CDC / Honduras)), sequence (Q27743 whole entry, looked up): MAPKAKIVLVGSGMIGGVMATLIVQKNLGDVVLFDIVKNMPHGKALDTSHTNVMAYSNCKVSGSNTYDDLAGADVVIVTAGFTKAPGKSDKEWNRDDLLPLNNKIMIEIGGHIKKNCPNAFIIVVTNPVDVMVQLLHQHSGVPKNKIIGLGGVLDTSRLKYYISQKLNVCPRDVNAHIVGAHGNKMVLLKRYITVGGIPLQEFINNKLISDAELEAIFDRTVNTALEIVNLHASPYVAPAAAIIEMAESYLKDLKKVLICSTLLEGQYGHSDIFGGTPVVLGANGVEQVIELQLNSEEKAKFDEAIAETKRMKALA

Assay [4] can be described thus: inhibition of 3D7 malaria parasite growth – strain 3D7 (AID 2306).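 Further: 0% = DMSO wells and 100% = chloroquine plus artemisinin control wells.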 The note with it: P. falciparum 3D7 erythrocytic growth, LDH absorbance, 72 h; at 2 µM; hits give high values.
Assay [5] concerns the target Calcium-dependent protein kinase 1 (Plasmodium falciparum (isolate 3D7)) (UniProt P62344). As to the kind of experiment: PfCDPK1 kinase inhibitors, biochemical, TCAMS library (AID 1159585; cut-off not given, nearly all actives have IC50 up to about 0.98 µM;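 further: inhibitors leave more ATP so luminescence rises with inhibition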). As to conditions: recombinant PfCDPK1, Kinase-Glo ATP depletion luminescence. (In general: Kinase-Glo reads ATP consumption through a luciferase reaction.)
The target in assay [6] is Plasmodium falciparum protein kinase 6 (PK6, PF3D7_1337100) (UniProt Q8IDW1). As to the kind of experiment: PfPK6 kinase inhibitors, biochemical, TCAMS library (AID 1159586). The note with it: recombinant PfPK6, Kinase-Glo ATP depletion luminescence.
Plasmodium falciparum protein kinase 6 (PK6, PF3D7_1337100), sequence (Q8IDW1 1-305): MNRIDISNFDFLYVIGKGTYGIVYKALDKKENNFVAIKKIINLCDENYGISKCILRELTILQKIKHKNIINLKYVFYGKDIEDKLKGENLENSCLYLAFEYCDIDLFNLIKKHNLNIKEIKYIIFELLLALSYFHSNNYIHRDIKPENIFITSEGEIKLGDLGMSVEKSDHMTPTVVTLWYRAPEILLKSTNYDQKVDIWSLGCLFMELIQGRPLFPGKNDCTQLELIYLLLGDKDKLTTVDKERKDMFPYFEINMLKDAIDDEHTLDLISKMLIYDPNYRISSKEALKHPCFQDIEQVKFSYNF
The target of assay [7] is Protein kinase 7 (PK7), Plasmodium falciparum 3D7 (PF3D7_0213400) (UniProt Q7YTF7). Put plainly: inhibition of Plasmodium PK7 catalytic activity – biochemical, TCAMS antimalarial set, Kinase-Glo luminescence (AID 1159587). The note with it: recombinant PfPK7, Kinase-Glo ATP depletion luminescence.
Protein kinase 7 (PK7), Plasmodium falciparum 3D7 (PF3D7_0213400), sequence (Q7YTF7 1-343): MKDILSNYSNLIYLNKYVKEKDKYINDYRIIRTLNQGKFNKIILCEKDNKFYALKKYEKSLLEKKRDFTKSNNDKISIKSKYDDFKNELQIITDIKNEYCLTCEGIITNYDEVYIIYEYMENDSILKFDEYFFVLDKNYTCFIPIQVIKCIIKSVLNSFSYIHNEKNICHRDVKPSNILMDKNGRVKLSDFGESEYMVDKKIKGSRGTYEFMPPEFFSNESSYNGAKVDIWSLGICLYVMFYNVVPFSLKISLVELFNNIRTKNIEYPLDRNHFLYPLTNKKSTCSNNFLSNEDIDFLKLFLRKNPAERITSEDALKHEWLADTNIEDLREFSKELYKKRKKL
Assay [8] deals with Calcium-dependent protein kinase 4 (Plasmodium falciparum (isolate 3D7)) (UniProt Q8IBS5). As to the kind of experiment: PfCDPK4 kinase inhibitors, biochemical, TCAMS library (AID 1159588; cut-off not given, nearly all actives have IC50 up to about 0.91 µM). The note with it: recombinant PfCDPK4, Kinase-Glo ATP depletion luminescence.
Calcium-dependent protein kinase 4 (Plasmodium falciparum (isolate 3D7)), sequence (Q8IBS5 whole entry, looked up): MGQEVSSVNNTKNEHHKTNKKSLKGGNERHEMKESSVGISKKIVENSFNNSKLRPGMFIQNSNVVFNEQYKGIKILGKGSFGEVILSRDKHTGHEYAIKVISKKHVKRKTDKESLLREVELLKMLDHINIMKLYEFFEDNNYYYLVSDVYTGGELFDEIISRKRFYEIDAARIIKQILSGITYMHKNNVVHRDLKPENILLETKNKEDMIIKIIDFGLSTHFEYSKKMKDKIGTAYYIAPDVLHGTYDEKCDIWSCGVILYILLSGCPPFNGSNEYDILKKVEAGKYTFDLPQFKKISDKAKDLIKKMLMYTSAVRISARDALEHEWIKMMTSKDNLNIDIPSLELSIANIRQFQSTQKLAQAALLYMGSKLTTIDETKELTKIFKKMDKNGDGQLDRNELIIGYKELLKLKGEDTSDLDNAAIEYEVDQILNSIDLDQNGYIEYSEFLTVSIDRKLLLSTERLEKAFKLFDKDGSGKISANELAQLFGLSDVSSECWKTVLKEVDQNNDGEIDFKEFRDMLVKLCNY

A number with no mark means an inactive call. For some of these results: Measured potencies and affinities stand elsewhere. Activity calls are given as the source filed them. Unless noted, how the calls were made is not given here.

Calcium-dependent protein kinase 1 (Plasmodium falciparum (isolate 3D7)), sequence (P62344 whole entry, looked up): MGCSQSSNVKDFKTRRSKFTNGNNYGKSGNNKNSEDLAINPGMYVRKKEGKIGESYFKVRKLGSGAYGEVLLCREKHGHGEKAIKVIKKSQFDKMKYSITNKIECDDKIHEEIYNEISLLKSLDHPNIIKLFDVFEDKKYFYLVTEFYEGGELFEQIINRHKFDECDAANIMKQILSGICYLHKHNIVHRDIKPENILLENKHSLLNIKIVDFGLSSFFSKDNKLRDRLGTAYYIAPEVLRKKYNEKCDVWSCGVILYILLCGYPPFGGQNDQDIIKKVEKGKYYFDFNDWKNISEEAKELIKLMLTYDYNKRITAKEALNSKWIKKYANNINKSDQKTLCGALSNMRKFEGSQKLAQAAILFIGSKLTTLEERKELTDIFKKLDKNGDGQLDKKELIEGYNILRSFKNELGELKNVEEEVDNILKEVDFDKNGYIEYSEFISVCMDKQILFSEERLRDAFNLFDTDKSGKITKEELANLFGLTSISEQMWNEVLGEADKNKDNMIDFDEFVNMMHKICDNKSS

As for `Cc1cc(N2CCN(CC3CCN(C)CC3)CC2)nc(Nc2ccc(Cl)cc2)n1`, the growth inhibition in assay [1] was 89% (active); in assay [4], 99% (active). Also, the figures for the inhibition in assay [2] and in assay [3] were 20% and -6%, respectively. Further, the outcome in assay [5], in assay [6], in assay [7] and in assay [8] was inactive.
In the case of `CN(C)CCCOc1ccc(CN2CC[C@H](NC(=O)c3ccc(Cl)c(Cl)c3)C2)cc1Br`, the growth inhibition in assay [1] was 34%; in assay [4], 101% (active). Further, the inhibition in assay [2] is 11%; in assay [3] it was -2%. Also, the outcome in assay [5], in assay [6], in assay [7] and in assay [8] was inactive.
Turning to `Cc1ccc2c(c1)c(C1CCN(C(=O)c3ccc([N+](=O)[O-])o3)CC1)cn2C`, the growth inhibition in assay [1] is 76% (active); in assay [4], 97% (active). Also, the figures for the inhibition in assay [2] and in assay [3] were -6% and -1%, respectively. The result in assay [5], in assay [6], in assay [7] and in assay [8] was inactive.
For the compound `Fc1ccccc1CNc1ncc(-c2ccsc2)c(-c2nccs2)n1`, the growth inhibition in assay [1] was 71% (active); in assay [4] it was 86% (active). Further, the inhibition was 11% in assay [2] and -6% in assay [3]. For the same compound, the result in assay [5], in assay [6], in assay [7] and in assay [8] was inactive.
Consider `COc1cc2nc(NCCn3nc(C)cc3C)nc(NCCc3ccccc3)c2cc1OC`, for which the growth inhibition in assay [1] is 100% (active); in assay [4], 103% (active). Besides, the values for the inhibition in assay [2] and in assay [3] were 28% and -3%, respectively. In addition, the outcome in assay [5], in assay [6], in assay [7] and in assay [8] was inactive.
For the compound `CCc1c(C)c2ccc3c(c2oc1=O)CN(CCc1ccc(F)cc1)CO3`, the growth inhibition in assay [1] was 85% (active); in assay [4] it was 94% (active). The inhibition was 0% in assay [2] and -2% in assay [3]. The outcome in assay [5], in assay [6], in assay [7] and in assay [8] was inactive.
For the compound `CC(=O)c1ccc(Nc2c(C(N)=O)cnc3cc(-c4c(C)noc4C)ccc23)cc1`, the figures for the growth inhibition in assay [1] and in assay [4] were 44% and 99% (active), respectively. The inhibition is -3% in assay [2] and 3% in assay [3]. Also, the result in assay [5], in assay [6], in assay [7] and in assay [8] was inactive.
For `COc1ccc(-c2ccc(NC(=O)c3cccc(Cl)c3)c(F)c2)cc1CNC(C)C`, the growth inhibition in assay [1] was 14%; in assay [4], 93% (active). For the same compound, the inhibition was 19% in assay [2] and -5% in assay [3]. In addition, the outcome in assay [5], in assay [6], in assay [7] and in assay [8] was inactive.
For the compound `c1cncc(CNc2ncc(-c3ccsc3)c(-c3nccs3)n2)c1`, the growth inhibition in assay [1] is 63% (active); in assay [4], 81% (active). Also, the inhibition in assay [2] was -6%; in assay [3], 2%. Further, the outcome in assay [5], in assay [6], in assay [7] and in assay [8] was inactive.
For the compound `O=C(CN1CCCC1)Nc1cccc(C(=O)Nc2cccc(C(F)(F)F)c2)c1`, the growth inhibition in assay [1] was 83% (active); in assay [4], 95% (active). In addition, the inhibition in assay [2] is 9%; in assay [3], 1%. Further, the outcome in assay [5], in assay [6], in assay [7] and in assay [8] was inactive.
Consider `COc1cccc(OC)c1OCCCON1C(N)=NC(N)=NC1(C)C`, for which the growth inhibition in assay [1] is 96% (active); in assay [4], 95% (active). Moreover, the inhibition is 53% (active) in assay [2] and 1% in assay [3]. For the same compound, the result in assay [5], in assay [6], in assay [7] and in assay [8] was inactive.
As to `CNS(=O)(=O)CCNCc1ccc(-c2ccc3ncnc(Nc4ccc(OCc5ccccc5)cc4)c3c2)o1`, the values for the growth inhibition in assay [1] and in assay [4] were 26% and 101% (active), respectively. The inhibition is 19% in assay [2] and -3% in assay [3]. Also, the outcome in assay [5], in assay [6], in assay [7] and in assay [8] was inactive.
Regarding `CCOc1cc(Cl)c(C(C)NC(=O)c2ccccc2)cc1OCC` (stereo not given), the growth inhibition in assay [1] was 49%; in assay [4] it was 91% (active). Moreover, the inhibition was -3% in assay [2] and -1% in assay [3]. Also, the result in assay [5], in assay [6], in assay [7] and in assay [8] was inactive.
`O=C(Nc1ccncc1)c1cc(C(=O)Nc2ccncc2)cc([N+](=O)[O-])c1`: the growth inhibition in assay [1] was 50% (active); in assay [4], 100% (active). Also, the inhibition is 1% in assay [2] and -3% in assay [3]. Besides, the result in assay [5], in assay [6], in assay [7] and in assay [8] was inactive.
In the case of `CN1CCCN(Cc2cccc(-c3ccc(NS(=O)(=O)c4cccc5cccnc45)cc3)c2)CC1`, the growth inhibition was 87% (active) in assay [1] and 100% (active) in assay [4]. Besides, the inhibition was 44% in assay [2] and 2% in assay [3]. Further, the result in assay [5], in assay [6], in assay [7] and in assay [8] was inactive.
As to `O=C1C(=Cc2cc(Cc3ccccc3)ccc2O)SC(=S)N1Cc1ccccc1`, the growth inhibition in assay [1] was 53% (active); in assay [4], 98% (active). Further, the inhibition in assay [2] is 16%; in assay [3] it was -2%. Also, the result in assay [5], in assay [6], in assay [7] and in assay [8] was inactive.
Take `O=C(NC1CCN(Cc2ccccc2)CC1)c1cc(C(=O)NC2CCN(Cc3ccccc3)CC2)cc(C(=O)NC2CCN(Cc3ccccc3)CC2)c1`: the growth inhibition in assay [1] and in assay [4] was 100% (active) in each case. The inhibition in assay [2] was 13%; in assay [3] it was 1%. For the same compound, the outcome in assay [5], in assay [6], in assay [7] and in assay [8] was inactive.
Turning to `Cc1ccc2c(Cl)c(C(=O)N3CCCc4ccccc43)sc2c1`, the growth inhibition is 15% in assay [1] and 99% (active) in assay [4]. The values for the inhibition in assay [2] and in assay [3] were 4% and 0%, respectively. Further, the result in assay [5], in assay [6], in assay [7] and in assay [8] was inactive.
For the compound `Cc1ccc2nc(Cl)c3cc(C(=O)NCCCN4CCCC4)sc3c2c1`, the results for the growth inhibition in assay [1] and in assay [4] were 40% and 89% (active), respectively. Besides, the values for the inhibition in assay [2] and in assay [3] were 26% and 0%, respectively. Moreover, the outcome in assay [5], in assay [6], in assay [7] and in assay [8] was inactive.
Consider `Cc1c(CCNC(=O)CCCN2CC(C)CC(C)C2)c2ccccc2n1C` (stereo not given), for which the growth inhibition is 100% (active) in assay [1] and 87% (active) in assay [4]. For the same compound, the inhibition was 8% in assay [2] and -9% in assay [3]. Also, the result in assay [5], in assay [6], in assay [7] and in assay [8] was inactive.
